According to PubChem BioAssay (NCATS):
Inconclusive results are not listed. Entries that show only a call come without a potency. Active and inactive are the calls of the source. Calls come from the whole dose curve; as a rule, active = well fitted curve in the direction sought with a large enough effect; inconclusive = small, poorly fitted or top-dose-only effect, or another doubt; inactive = no such curve, though single readings can be large; an effect the other way counts as inactive or inconclusive.

Assays:
[1] = target: Aldehyde dehydrogenase, mitochondrial (Homo sapiens) (UniProt P05091); experiment: qHTS for Inhibitors of the Aldehyde Dehydrogenase Family (ALDH2) Primary screen (AID 2061308); note: nearly all actives have a fitted effect of over 55% in size
[2] = target: Retinaldehyde dehydrogenase 3 (Homo sapiens) (UniProt P47895); experiment: qHTS for Inhibitors of the Aldehyde Dehydrogenase Family (ALDH1A3) Primary screen (AID 2061315)

SMILES | Potency [1] | Potency [2]
Cc1ccc(-c2ccc(=O)n(CC(=O)N(C)[C@H](C)c3ccccc3)n2)cc1 | inactive | inactive
Cc1ccc(-c2cc(C(=O)Nc3ccc(C#N)cc3)c3ccccc3n2)cc1C | inactive | inactive
CN(C)CCOC(C)(c1ccccc1)c1ccc(Cl)cc1 (configuration not stated) | inactive | inactive
C=C(C(=O)O)[C@H]1C[C@]2(C)C(=O)CC[C@]23O[C@H]1C[C@@H]3C | inactive | inactive
O=C(NCCc1nc2ccccc2n1CCOc1cccc([N+](=O)[O-])c1)C1CCCCC1 | inactive | inactive
CCCCNc1nc(C)nc2c1nc(-c1ccccc1)n2CCN1CCCC1 | inactive | inactive
Cc1cc(C)n2ncc(C(=O)Nc3cccc(C#N)c3)c2n1 | inactive | inactive
Cn1nnnc1Sc1ncnc2scc(-c3ccc(Br)cc3)c12 | inactive | inactive
CC(=O)NS(=O)(=O)c1ccc(NC(=O)c2cc(-c3ccc(C)c(C)c3)nc3ccccc23)cc1 | inactive | inactive
O=C(O)CCCCCNC(=O)CSc1nnc(-c2ccc([S+](=O)([O-])N3CCCC3)cc2)n1-c1ccccc1 | inactive | inactive
O=C(O)c1ccc(O)c2ncc(N3CCCCC3CCc3ccccn3)cc12 (configuration not stated) | inactive | inactive
CCc1ccc(S(=O)(=O)Nc2cnccc2C(=O)Nc2nc(-c3ccccc3)cs2)cc1 | inactive | inactive
COc1ccc(C2c3c(nc(Cc4ccccc4)[nH]c3=O)Oc3ccc4ccccc4c32)cc1OC (configuration not stated) | inactive | inactive
CC(=O)Nc1cccc(S(=O)(=O)N2CCN(S(=O)(=O)c3ccc4c(c3)OCCO4)CC2)c1 | inactive | inactive
N=c1c2c(ccn1CCCCc1ccccc1)Oc1ccc3ccccc3c1C2c1ccccc1 (configuration not stated) | inactive | inactive
O=C(Nc1ccc2c(c1)OCCO2)c1ccc(-c2nc3ccccc3[nH]2)cc1 | inactive | inactive
O=C1Nc2cccc(Cl)c2/C1=C\c1cc(Cl)c(O)c(Cl)c1 | inactive | inactive
O=C1CCc2cc(S(=O)(=O)Nc3cccc(C(F)(F)F)c3)ccc2N1 | inactive | inactive
c1nc(NCCc2cnc[nH]2)c2cc(-c3ccoc3)ccc2n1 | inactive | inactive
COC(=O)C12C(=O)C(C)=C(O)C1(C)C(C)=CC1C3(CO)CCC(O)C(C)(C)C3CCC12C (configuration not stated) | inactive | inactive
CCOc1ccc(CCNC(=O)c2ccnn2Cc2cccc(C)c2)cc1OCC | inactive | inactive
O=S(=O)(NCC1CN(S(=O)(=O)c2c(F)cccc2F)C1)c1ccc2c(c1)OCCO2 | inactive | inactive

SMILES | Potency [1] | Potency [2]
CC1=CC(=O)C2C(C)(C)CCCC2(C)C12CCC1(COC(=O)C1)O2 (configuration not stated) | inactive | inactive
Cc1cc(C)nc(NC(=S)N2CCN(c3ccccn3)CC2)c1 | inactive | inactive
Cc1ccnc(NC(=S)Nc2cccc(C(F)(F)F)c2)c1 | inactive | inactive
Cc1nnc(-c2cnn(C)c2N)n1CCc1cccs1 | inactive | inactive
FC(F)(F)c1ccccc1-c1nc(NCc2ccc(-c3ccc4c(c3)OCO4)cc2)c2ccccc2n1 | inactive | inactive
N#Cc1ccc(Nc2nn3c(=O)c4ccccc4nc3s2)cc1 | inactive | inactive
O=C(OCC#CCSc1nnc(-c2cccc3ccccc23)o1)c1ccccc1F | inactive | inactive
Cc1cc(N[S+](=O)([O-])c2ccc(NC(=O)Cc3ccc4c(c3)CCCC4)cc2)no1 | inactive | inactive
FC(F)(F)c1cccc(N2CCN(C(=S)Nc3ccccn3)CC2)c1 | inactive | inactive
O=c1c2[nH]c3ccsc3c2cnn1Cc1ccccc1F | inactive | inactive
O=C(Nc1ccc(Cl)cc1)Nc1cccc(-c2cccc(N3CCCC3)n2)c1 | inactive | inactive
Cc1cc(C)n2ncc(C(=O)Nc3ccc(C(C)(C)C)cc3)c2n1 | inactive | inactive
COc1ccc(-c2nnc3n2N=C(c2ccccc2OC)CS3)cc1 | inactive | inactive
Cc1ccc(C(C)c2ccc(=O)n(CC(=O)NCCc3ccccc3)n2)cc1 (configuration not stated) | inactive | inactive
Cc1nnc(-c2cnn(C)c2N)n1CCCc1cccnc1 | inactive | inactive
Cc1cc(NC(=O)Nc2nnc(C3CCCCC3)s2)ccc1Br | inactive | inactive
O=C(Nc1ccc(S(=O)(=O)Nc2nccs2)cc1)[C@@H]1CC[C@H](C(=O)c2ccccc2)C1 | inactive | inactive
COc1ccc(N2C[C@]34C=C[C@H](O3)C(C(=O)O)C4C2=O)cc1 (some centres not stated) | inactive | inactive
c1nc(N2CCC(N3CCCC3)CC2)c2cc(-c3ccc4c(c3)OCO4)ccc2n1 | inactive | inactive
Cc1ccc(-c2ccc(=O)n(CC(=O)N(C)C(C)c3ccco3)n2)cc1 (configuration not stated) | inactive | inactive
COc1cccc(C(=O)NC2CCN(C#N)CC2)c1 | inactive | inactive
O=c1c2ccc(Cl)cc2nc2sc(Nc3ccc4c(c3)CCC4)nn12 | inactive | inactive

SMILES | Potency [1] | Potency [2]
CC1=CC(=O)CC(C)(C)C1CCC(C)OC1OC(COC(=O)c2cc(O)c(O)c(O)c2)C(O)C(O)C1O (configuration not stated) | inactive | inactive
Cc1cc2c(s1)c1cnn(Cc3ccc(F)c(C)c3)c(=O)c1n2C | inactive | inactive
COc1cccc(C2c3c(ncn(-c4cccc(C#N)c4)c3=N)Oc3ccc4ccccc4c32)c1 (configuration not stated) | inactive | inactive
Cc1cc2c(s1)c1cnn(Cc3cc(Cl)ccc3F)c(=O)c1n2C | inactive | inactive
COc1ccc(NC(=O)C(OC(=O)CNC(=O)c2ccccc2)c2ccccc2)cc1Cl (configuration not stated) | inactive | inactive
O=C1CCCC2=C1C(c1[nH]ncc1Br)N=C(Nc1nc3ccccc3o1)N2 (configuration not stated) | inactive | inactive
Cc1ccc(OCCn2c(CCNC(=O)/C=C/c3ccccc3Cl)nc3ccccc32)cc1 | inactive | inactive
Fc1cnc(-c2ccccc2C(F)F)nc1NCc1ccc(-c2ccn[nH]2)cc1 | inactive | inactive
Cc1cnc(-c2ccccc2C(C)C)nc1NCC1CCN(C2COC2)CC1 | inactive | inactive
C=C[C@@]12COC(=O)C(=C)C1[C@@H](O)[C@H](C(=C)C(=O)OC)[C@@H](OC(=O)C(=C)CO)C2 (some centres not stated) | inactive | inactive
CCOc1ccc(CCNC(=O)c2ccc(C3(C(F)(F)F)N=N3)cc2)cc1OCC | inactive | inactive
O=C(Nc1ccc(Cl)cc1)c1ccccc1NCc1ccncc1 | inactive | inactive
Cc1ccc(NS(=O)(=O)c2ccc3c(c2)N(C)C(=O)CO3)cc1C | inactive | inactive
CC(=O)Nc1ccc(NC(=S)NC(=O)c2ccc(C(C)(C)C)cc2)cc1 | inactive | inactive
CCN1CCN(c2cc(-c3ccc(F)cc3)c3c(n2)CCCCCC3)CC1 | inactive | inactive
CC(=O)Nc1sc2c(c1-c1cccc(N(C)C)c1)CCNC2 | inactive | inactive
Cc1ccnc(C(=S)N2CCN(c3cccc(C(F)(F)F)c3)CC2)c1 | inactive | inactive
CCNC(=O)C1CCN(C(=O)C(C)(C)NC(=O)Nc2ccccc2Cl)CC1 | inactive | inactive
CC(C)(C)[C@H](NC(=O)c1ccc(N)c(Cl)c1)C(=O)N1CCC[C@H]1C(=O)N[C@H](C#N)Cc1nn[nH]n1 | inactive | inactive
Cc1cccc(CNc2ncnc3ccc(-c4ccccc4Cl)cc23)c1 | inactive | inactive
Cc1ccccc1C(=O)N1CCc2cc(-c3nc(NC(=O)c4ccc5c(c4)OCO5)sc3C)ccc21 | inactive | inactive
OC[C@H]1O[C@@H](O[C@H]2[C@H](OCCc3ccccc3)O[C@H](CO)[C@@H](O)[C@@H]2O)[C@H](O)[C@@H](O)[C@@H]1O | inactive | inactive

SMILES | Potency [1] | Potency [2]
Cc1cccc(-n2cnc3cc(C(=O)N4CCC(Cc5ccccc5)CC4)ccc32)c1 | inactive | inactive
O=C(Nc1nnc(-c2ccco2)o1)c1ccc(Cl)cc1 | inactive | inactive
CC(C)C1=CC2=CCC3[C@](C)(CCC[C@@]3(C)C(=O)O)C2CC1O (some centres not stated) | inactive | inactive
COC(=O)[C@@H]1C2CC3c4[nH]c5ccccc5c4CCN3CC2CC[C@@H]1O (some centres not stated) | inactive | inactive
CCN(CC)CCCCn1c(-c2ccccc2)nc2c(N3CCOCC3)nc(C)nc21 | inactive | inactive
Cc1ccc(NS(=O)(=O)c2cc3c(cc2Cl)CCC(=O)N3)cc1C | inactive | inactive
COc1cccc(C(=O)NCCc2nc3ccccc3n2CCOc2ccc(C)cc2)c1 | inactive | inactive
Cc1ccc(Cl)cc1NC(=O)c1nc[nH]c1C(=O)Nc1nc2ccccc2[nH]1 | inactive | inactive
Cc1nc(NCc2ccccc2)c2nc(-c3ccccc3)n(CCCN(C)C)c2n1 | inactive | inactive
Nc1cccc(-c2ccc(NC(=O)c3cccs3)cn2)c1 | inactive | inactive
O=[N+]([O-])c1ccc([S+](=O)([O-])N2CCN([S+](=O)([O-])c3ccc4c(c3)OCCO4)CC2)c([N+](=O)[O-])c1 | inactive | inactive
Cc1ccc(Cn2ncc3c4sc(C)cc4n(C)c3c2=O)cc1 | inactive | inactive
O=[S+]([O-])(c1ccc(OC(F)(F)F)cc1)N1CCN([S+](=O)([O-])c2ccc3c(c2)OCCO3)CC1 | inactive | inactive
Cc1cc2c(s1)c1cnn(Cc3cccc(F)c3F)c(=O)c1n2C | inactive | inactive
O=C1CCCC2=C1C1(CCCC1)N=C(Nc1nc3cc(-c4ccccc4)ccc3o1)N2 | inactive | inactive
Cc1ccc(NS(=O)(=O)c2cc3c(cc2F)NC(=O)CC3)cc1Cl | inactive | inactive
Cc1cnc(-c2ccccc2C2CC2)nc1NCc1ccc(-c2cccnc2)cc1 | inactive | inactive
Cc1ccc(CNc2nc(-c3ccccc3C(F)(F)F)nc3ccccc23)cc1 | inactive | inactive
Fc1cccc(CNc2ncnc3ccc(-c4ccccc4Cl)cc23)c1 | inactive | inactive
Cc1ccc(OCCn2c(CCNC(=O)c3ccco3)nc3ccccc32)cc1 | inactive | inactive
